Bioassay records from PubChem BioAssay.
The sample as a whole holds a higher share of hits than the screen did.
Apoferritin bind – qHTS Assay for Identification of Novel General Anesthetics. hit rate 0.074% among 350,000. apoferritin/1-aminoanthracene competitive binding, fluorescence. Potency, µM (doses to about 77.5 µM), hits mostly inhibitors. AID 485281, 2010. Ferritin light chain (Equus caballus), P02791; further: nearly all actives have a fitted effect of over 20% in size
Target sequence (P02791 2-175 limits assumed): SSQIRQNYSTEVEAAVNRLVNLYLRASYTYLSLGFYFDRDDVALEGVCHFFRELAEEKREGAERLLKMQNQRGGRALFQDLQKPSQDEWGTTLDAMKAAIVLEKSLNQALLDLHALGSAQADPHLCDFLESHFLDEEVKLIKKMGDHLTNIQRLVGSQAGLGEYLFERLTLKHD
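Horse-spleen apoferritin (10 uM) was mixed with 50% saturated 1-aminoanthracene in PBS, exposed to compounds for 10 min at room temperature, and read for fluorescence (ex 380 nm, em 535 nm). Competitive displacement was fitted with a four-parameter Hill equation.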
CtBP-E1A blk – qHTS Assay for Inhibitors of the CtBP/E1A Interaction. CtBP / adenovirus E1A interaction (AlphaScreen). AlphaScreen GST-E1A/His-CtBP binding, 1536-well; hits give low values. activity change, % (test concentration not listed). hit rate 0.49% among 340,000; in the data active means activity change below about -65%; inconclusive means mostly about -30% to -63%
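Protein mix (5X: 125 nM each GST-E1A, His-CtBP) was incubated with pinned compound 2 h at 37 deg C in dark, in 50 mM Tris pH 8.0 buffer with 300 mM NaCl. Glutathione donor and nickel acceptor beads followed; AlphaScreen signal read after 1 h.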
Eya2 phos inh – qHTS Assay for Inhibitors of the Phosphatase Activity of Eya2. hit rate 0.006% among 330,000. recombinant Eya2, OMFP fluorescence dephosphorylation (OMFP is methylfluorescein phosphate). AID 488837, 2010. Protein phosphatase EYA2 (Homo sapiens), O00167. Potency, µM (highest dose often 76.9 µM), usual class: inhibitors
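Eya2 protein (added as 0.2 uM solution) was preincubated with compound for 10 min at ambient temperature in 50 mM HEPES pH 7.5, 50 mM NaCl, 5 uM MgCl2, 0.05% BSA, 1 mM DTT. OMFP (added at 50 uM) then reacted 10 min; fluorescence read at 485/525 nm.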
Six1-Eya2 inh – qHTS Assay for Inhibitors of the Six1/Eya2 Interaction; Homeobox protein SIX1 (Homo sapiens) + Protein phosphatase EYA2 (Homo sapiens), …; AID 651725, 2012; AlphaScreen GST-Six1/His-Eya2 binding, biochemical; hits give low values; hit rate 0.56% among 360,000; activity change, % (test concentration not listed); in the data active means activity change below about -65%; inconclusive means mostly about -30% to -63%
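GST-Six1 + His-Eya2 (5X stock: 250/500 nM); Tris pH 8.0, 300 mM NaCl, 0.05% BSA, 0.02% Tween 20; GSH donor/Ni acceptor beads; 1 h 37 °C dark; AlphaScreen readout.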
GALK inhibitor – qHTS Assay for Inhibitors of Human Galactokinase (GALK). P51570. Purified GALK, Kinase-Glo residual ATP luminescence. Potency, µM (series often up to 57.5 µM), hits mostly inhibitors. hit rate 0.007% among 270,000
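Luminescence from leftover ATP (Ultra-Glo luciferase/luciferin) served as read-out after a 1 h room-temperature reaction of 5 nM GALK with 35 uM ATP and 100 uM galactose.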
JMJD2E inh – qHTS Assay for Inhibitors of Human Jumonji Domain Containing 2E (JMJD2E); JMJD2E catalytic domain, FDH-coupled NADH fluorescence (FDH is formaldehyde dehydrogenase); Potency, µM (top dose mostly 57.1 µM), usual class: inhibitors; hit rate 1.6% among 230,000; AID 2147, 2009; active means well fitted inhibition curve with a large enough effect, not every such curve was filed as active; inconclusive means small, poorly fitted or top-dose-only effect, or another doubt; inactive means no such curve, though single readings can be large or run the other way; further: nearly all actives have a fitted effect of over 50% in size
Target sequence (B2RXH2 1-337 limits assumed): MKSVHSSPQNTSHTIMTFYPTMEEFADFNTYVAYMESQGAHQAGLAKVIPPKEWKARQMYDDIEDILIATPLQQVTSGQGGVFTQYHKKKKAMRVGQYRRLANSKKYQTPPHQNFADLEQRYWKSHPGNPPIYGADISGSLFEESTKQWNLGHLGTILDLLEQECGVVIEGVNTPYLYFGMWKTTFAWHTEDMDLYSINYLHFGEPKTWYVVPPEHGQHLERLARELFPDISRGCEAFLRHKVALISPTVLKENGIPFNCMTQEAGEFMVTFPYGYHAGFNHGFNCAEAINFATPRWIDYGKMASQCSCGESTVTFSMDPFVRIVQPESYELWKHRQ
Numbers stand for hits; . = inactive; ? = inconclusive; / = not tested or not shown; ! = a repeat was not active; [ ] = remark or other dose. Unless noted, the call rests on the fitted dose curve; in most records, active means well fitted curve in the direction sought with a large enough effect; inconclusive means small, poorly fitted or top-dose-only effect, or another doubt; inactive means no such curve, though single readings can be large; an effect the other way counts as inactive or inconclusive.

SMILES | Apoferritin bind | CtBP-E1A blk | Eya2 phos inh | Six1-Eya2 inh | GALK inhibitor | JMJD2E inh
COC(=O)CC1[C@@]2(C)C[C@@]34OC5(C)OC6(CC[C@@]7(C)C(c8ccoc8)OC(=O)C(C(C)=O)C7[C@]6(O5)C(O)[C@@]3(O)C2O)[C@]14C (stereo not given in full) | . | / | / | / | / | .
Cc1ccc(CNC(=O)c2nn(C)c(C)c2[N+](=O)[O-])cc1 | . | . | . | . | / | .
CC[C@H](C)[C@H](NC(=O)[C@H](CC(C)C)NC(=O)[C@@H](N)CO)C(=O)NCC(=O)N[C@@H](CCCN=C(N)N)C(=O)N[C@@H](CC(C)C)C(=O)O | . | / | / | / | / | /
COc1cccc2c1C(=O)c1c(O)c3c(c(O)c1C2=O)C[C@@](O)(C(C)=O)C[C@@H]3O[C@H]1C[C@H](N)[C@H](O)[C@H](C)O1 | ? | . | . | . | / | 35.5µM!
COc1ccc(C(NC(C)=O)c2ccc3cccnc3c2O)c(OC)c1 (stereo not given) | . | ? | . | ? | . | 22.4µM
Cc1cc(Cl)ccc1NC(=O)C(=O)NCc1ccco1 | . | / | / | / | / | /
CN(C=[N+](C)C)c1cccc2c1C(=O)c1ccccc1C2=O | . | -68.2 | . | -66.0 | . | ?
NC(=O)c1c(NC(=O)CSc2nnc(-c3ccco3)n2-c2ccccc2)sc2c1CCC2 | 22.4µM | . | . | . | . | ?
CCCCC1=CC2=C(OC(C)=O)C(=O)C(C)(OC(=O)CCC(=O)OC)C(=O)C2=CO1 (stereo not given) | / | / | / | / | / | .
O=[N+]([O-])c1cc(Cl)cc(/C=N/Nc2nc3ccccc3s2)c1O | . | / | . | . | . | ?
O=C(Nc1nc(-c2ccc(S(=O)(=O)N3CCCC3)cc2)cs1)c1ccco1 | . | -85.2 | . | -68.7 | . | .
O=C(COc1ccccc1/C=C1\SC(=S)NC1=O)Nc1ccc(F)cc1 | / | -85.4 | . | . | / | /
CC(=O)Nc1ccccc1-c1nc2ccccc2n(Cc2cccc(Br)c2)c1=O | . | / | / | / | / | /
CC1(OC(=O)CCc2ccccc2)C(=O)C=C2C=C(c3ccc(C#N)cc3)N(C(CO)CO)C=C2C1=O (stereo not given) | . | . | . | . | . | 3.5µM
Cc1onc(-c2ccccc2Cl)c1C(=O)Oc1cc(N)n(S(=O)(=O)c2ccc(F)cc2)n1 | . | ? | . | -81 | . | .
C#CCOCCOCCOCCNc1nc(N2CCN(C(=O)[C@H](CCC(=O)O)n3cc(C(N)CO)nn3)CC2)nc(N2CCN(C(=O)[C@H](CCC(=O)O)n3cc(C(N)CC(C)C)nn3)CC2)n1 (stereo not given in full) | . | / | . | / | . | 22µM
Cc1[nH]c2ccccc2c1-c1csc(N)n1 | . | . | . | . | . | /
Cc1ccc(C)n1Cc1ccc(C(=O)O)cc1 | . | . | . | -71.4 | . | 4.47µM
C[C@H](NC(=O)c1ccccc1)C(=O)Nc1nc(-c2ccccn2)cs1 | . | -81.1 | . | -84.0 | . | .
COc1ccccc1N1CCN(/N=C/C=C/c2ccccc2[N+](=O)[O-])CC1 | . | -65.3 | . | ? | . | .
OC[C@@H]1O[C@@H](O)[C@H](O)[C@H](O)[C@@H]1O | . | / | / | / | / | /
O=[N+]([O-])c1ccccc1/C=C/C=N/N1CCCCC1 | . | ? | ? | -68.2 | . | .
CC(=O)OCC1OC(C#CCCc2ccccc2)C=CC1OC(C)=O (stereo not given) | .[15.3 µM] | / | / | / | / | /
Oc1ccccc1/C=N/Nc1cc(N2CCCC2)nc(N2CCCC2)n1 | . | . | . | ? | . | ?
COc1cc2c(cc1OC)C(c1ccc(Cl)cc1)N(c1ccc(C)c(F)c1)C(=O)C2 (stereo not given) | . | / | / | / | / | /
SMILES | Apoferritin bind | CtBP-E1A blk | Eya2 phos inh | Six1-Eya2 inh | GALK inhibitor | JMJD2E inh
O=c1[nH]c(=O)n(C2CC(O)C(CO)O2)cc1C(F)(F)F (stereo not given) | . | / | / | / | / | .
Cc1ccc2nc(-c3ccccn3)c(Nc3ccccc3C)n2c1 | ? | -90.8 | . | ? | . | .
O=C1C(Cl)=C(NCCc2ccccc2)C(=O)c2ccccc21 | / | -78.7 | / | -75.9 | / | /
Oc1ccc(F)c2cccnc12 | . | . | . | -81.4 | . | 20µM
O=S(=O)(Nc1ccc2c(c1)CCC2)c1cccs1 | 11.2µM | . | . | . | . | .
Oc1ccc2ccccc2c1CN1CCCC1 | . | . | . | . | . | 32µM
CCSc1nnc2n(-c3cccc(C)c3)c(=O)c3c4c(sc3n12)CCCC4 | . | / | / | / | / | /
COCc1cc(=O)[nH]c(Nc2nc3ccccc3o2)n1 | . | -84.9 | . | -73.8 | . | ?
NC(=S)N/N=C/c1ccc(C(F)(F)F)cc1 | . | . | . | . | . | .
COc1cc(C(=O)Oc2c(CN3CCOCC3)cc(Cl)c3cccnc23)cc(OC)c1OC | . | -92 | . | -92 | . | ?
CN1CCc2cc3c(c4c2[C@H]1[C@H](O)c1ccccc1-4)OCO3 | . | ? | . | . | / | 18µM
CCCC(=O)NC(c1ccccc1)c1c(O)ccc2ccccc12 (stereo not given) | . | / | . | . | . | /
N#Cc1c(NC(=O)CSc2nnc(-c3ccco3)n2-c2ccccc2)sc2c1CCC2 | ? | . | . | . | . | .
O=c1cc2c(=O)oc3cc(O)c(O)oc3c2c(O)c1O | . | . | . | -78.5 | / | 3.98µM
COc1ccc(C(=O)NC(c2ccc(Cl)cc2)c2cc(Cl)c3cccnc3c2O)cc1 (stereo not given) | . | / | / | / | / | /
O=C(O)Cn1nc(-c2ccccc2)ccc1=O | . | . | . | . | . | /
COCc1cc(O)c(O)c(O)c1-c1c(COC)cc(O)c(O)c1O | . | / | / | / | / | /
CCOc1cc(C2NC(=O)NC(C)=C2C(=O)OCc2ccccc2)ccc1O (stereo not given) | . | . | . | -68.8 | . | .
O=C(O)C(Cc1ccccc1)N1C(=O)/C(=C/C=C/c2ccco2)SC1=S (stereo not given) | . | . | . | ? | . | 7.9µM
COc1cccc(C(=O)Oc2c(CN3CCOCC3)cc(Cl)c3cccnc23)c1 | ? | -91 | . | -88 | . | .
Cc1ccc(C(=O)CC2(O)C(=O)N(Cc3ccc4c(c3)OCO4)c3ccccc32)cc1 (stereo not given) | 14.1µM | . | . | . | . | .
CC1CCC2C(=O)N3C(CCC(C)[C@@H]3c3cccc(N4CCOCC4)c3)C(=O)N2C1c1cccc(N2CCOCC2)c1 (stereo not given in full) | .[15.3 µM] | / | / | / | / | /
O=C1C(O)=C(O)C(=O)C(O)=C1O | . | / | / | / | / | 13µM
COc1ccc(-c2nc(C#N)c(NCCCn3ccnc3)o2)cc1OC | . | . | . | . | . | ?
O=[N+]([O-])c1ccccc1/C=N\N1CCN(c2ccccc2)CC1 | . | / | . | ? | . | .
SMILES | Apoferritin bind | CtBP-E1A blk | Eya2 phos inh | Six1-Eya2 inh | GALK inhibitor | JMJD2E inh
OCCN1CCN(Cc2cc(Cl)c3cccnc3c2O)CC1 | . | -95.3 | . | -90.3 | . | 22.4µM
c1ccc(Oc2nc(-c3ccccn3)nc3ccccc23)cc1 | . | -94.2 | ? | -78.5 | . | .
O=C(CN1C(=O)c2ccccc2C1=O)Nc1cccc(S(=O)(=O)Nc2ccccc2Cl)c1 | . | -68.4 | . | -67.8 | . | .
COc1ccc2c(c1OC)C(=O)O[C@H]2C1c2c(cc3c(c2OC)OCO3)CCN1C (stereo not given in full) | . | / | / | / | / | .
Oc1ccc2ccccc2c1N=Nc1ccc(F)cc1 | . | . | . | ? | . | .
O=c1cc(-c2ccc(O)c(O)c2)oc2cc(OC3OC(CO)C(O)C(O)C3O)cc(O)c12 (stereo not given) | / | / | / | / | / | 11µM
